Screens from PubChem.
Rows were chosen to be rich in hits. Some 3.5% of all compounds tested hit in one or more screens of this group.
MITF primary = inhibitors of human MITF; O75030; AlphaScreen MITF homodimerization, bead proximity signal; inhibition, % at 2.6 µM; actives 0.91% (n = 650,000); in the data active means inhibition above about 50%
TEAD-YAP block = TEAD-YAP interaction inhibition; HEK-TIYL cells, TEAD-Gal4/YAP UAS-luciferase luminescence; inhibition, % at 9.12 µM; actives 1.4% (n = 640,000); in the data active means inhibition above about 32%
FBW7 act = activators of human E3 ligase FBW7; AID 1259310; Q969H0; normalized activity (activation), % at 26.1 µM; AlphaScreen FBW7–phospho-cyclin E peptide binding, activator screen; actives 0.13% (n = 650,000); in the data active means normalized activity above about 1.9%;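 further: purified mutant Fbw7 with reduced substrate affinity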
GPR151 ag = activators of human GPR151. Q8TDV0. PathHunter beta-arrestin GPR151 cells, luminescence. activation, % at 11.2 µM. actives 1% (n = 650,000); in the data active means activation above about 4.9%
Target sequence (Q8TDV0 whole entry, looked up): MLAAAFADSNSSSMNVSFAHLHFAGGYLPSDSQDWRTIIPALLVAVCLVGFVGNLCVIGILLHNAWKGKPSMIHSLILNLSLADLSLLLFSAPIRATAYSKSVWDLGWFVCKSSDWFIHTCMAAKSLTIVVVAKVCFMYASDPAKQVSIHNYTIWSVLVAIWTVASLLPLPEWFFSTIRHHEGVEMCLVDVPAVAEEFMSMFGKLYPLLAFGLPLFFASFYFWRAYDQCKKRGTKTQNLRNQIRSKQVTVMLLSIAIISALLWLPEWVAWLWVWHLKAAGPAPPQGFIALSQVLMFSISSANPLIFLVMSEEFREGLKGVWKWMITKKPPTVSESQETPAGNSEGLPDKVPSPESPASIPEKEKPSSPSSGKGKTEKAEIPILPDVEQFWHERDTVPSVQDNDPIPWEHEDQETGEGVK
GPR151 confirm = confirmation of human GPR151 activators. shares compounds with GPR151 ag. GPR151 PathHunter beta-arrestin cells, luminescence, 90 min; % of EA-reagent control over plate median. activation, % at 11.2 µM. 6,700 tested, under 10 active;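 active means mean percent activation across replicates above the confirmation screen cutoff of 4.91%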
GPR119 ag = counter-screen for GPR151 activators: effect on human GPR119; GPR119 PathHunter beta-arrestin cells, luminescence, 90 min; 0 = compound-well median, 100 = enzyme-acceptor control; actives 0.3% (n = 6,700); shares compounds with GPR151 ag; activation, % at 11.2 µM; AID 1508611;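 active means mean percent activation in the counterscreen above 29.09%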;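 further: counterscreen on off-target GPR119 to flag nonselective hits from the GPR151 activator screen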
Of the large screens only hits and unclear results are named; the others gave an inactive call (follow-up assays come after a bar, where shown).

CCn1c(=NC(=O)c2ccco2)sc2cccc(OC)c21	GPR151 ag 5.0 | GPR151 confirm inactive | GPR119 ag inactive
COC(=O)c1ccc(N2N=C(C)/C(=C/c3ccc(C)s3)C2=O)cc1	none
Cc1nnc(NC(C)c2ccccc2)[nH]c1=O (stereo not drawn)	GPR151 ag 5.5 | GPR151 confirm inactive | GPR119 ag inactive
O=C(CC(NCCO)C(=O)O)Nc1ccccc1 (stereo not drawn)	GPR151 ag 6.8 | GPR151 confirm inactive | GPR119 ag inactive
COc1ccccc1NC(=S)N(CCCN1CCCCCC1)Cc1cccs1	none
COc1cc(OC)cc(C(=O)N2CCN(Cc3ccc4ccccc4c3)CC2)c1	none
CC1CC(C)CN(C(=O)c2ccccc2F)C1 (stereo not drawn)	none
Cc1cc(S(=O)(=O)N2CCCC(CNC(=O)c3cc4ccccc4[nH]3)C2)c(C)s1 (stereo not drawn)	GPR151 ag 6.2 | GPR151 confirm inactive | GPR119 ag inactive
Cc1ccc(N2CC(=O)Nc3ccccc3S2(=O)=O)cc1	none
CN1CCN(CC(=O)N/N=C\c2ccccc2O)CC1	none
COCC(=O)NNC(=O)C(C)Oc1ccc(Cl)cc1Cl (stereo not drawn)	GPR151 ag 5.0 | GPR151 confirm inactive | GPR119 ag inactive
COc1ccccc1/C=C/CN1CCN(Cc2ccccc2)C(CCO)C1 (stereo not drawn)	none
COc1ccc(Br)cc1C1=N/C(=C\c2cccc(OC)c2OC)C(=O)O1	GPR151 ag 6.8 | GPR151 confirm inactive | GPR119 ag inactive
Cc1ccccc1SCC(=O)OCc1cc([N+](=O)[O-])cc2c1OCOC2	none
COc1ccc2c(c1)NC1(CCCN(CCN3C(=O)c4ccccc4C3=O)C1)c1cccn1-2 (stereo not drawn)	GPR151 ag 5.4 | GPR151 confirm inactive | GPR119 ag inactive
Cc1c(NC(=O)CCSc2ccc(Cl)cc2)c(=O)n(-c2ccccc2)n1C	GPR151 ag 5.2 | GPR151 confirm inactive | GPR119 ag inactive
COc1cccc2cc(C(=O)c3ccc([N+](=O)[O-])cc3)oc12	GPR151 ag 7.3 | GPR151 confirm inactive | GPR119 ag inactive
COc1ccc2cc3c(N)nn(C(=O)c4cncc(Br)c4)c3nc2c1	none
CC(=O)Oc1ccc2c3c(c(=O)oc2c1C)CCC3	none
COc1ccc(C2C(C(=O)OCc3ccccc3)=C(C)NC3=C2C(=O)CC(C)(C)C3)c(OC)c1 (stereo not drawn)	none
COc1ccc(CNc2ncnc3c2cnn3-c2cccc(C)c2)cc1	GPR151 ag 5.2 | GPR151 confirm inactive | GPR119 ag inactive
COC(=O)c1ccc(/C=C2/C(=O)NN(c3ccc(C)c(C)c3)C2=O)cc1	GPR151 ag 5.2 | GPR151 confirm inactive | GPR119 ag inactive
O=C(NCc1ccccc1)C(=O)Nc1ccccn1	none
COc1ccc(NC(=O)COc2ccc(C)cc2C)c(OC)c1	GPR151 ag 7.9 | GPR151 confirm inactive | GPR119 ag inactive
CC(=O)c1cccc(-c2nc(NC3CC3)c3ncn(C4CCCCC4)c3n2)c1	GPR151 ag 9.4 | GPR151 confirm inactive | GPR119 ag inactive
CC(C)(C)OC(=O)N1CCN(c2nccc(-c3ccc(-c4ccc(Cl)cc4)s3)n2)CC1	GPR151 ag 5.3 (no result: MITF primary, TEAD-YAP block, FBW7 act) | GPR151 confirm inactive | GPR119 ag inactive
CC1=C(Cc2ccc3c(c2)OCO3)SC2=NS(=O)(=O)CCN21	none
CCOc1ccccc1Nc1ccc(C(=O)N2CCCC2)cn1	GPR151 ag 8.7 | GPR151 confirm inactive | GPR119 ag inactive
O=C(CSc1ccc(-c2ccccn2)nn1)N1CCCCC1	none
Clc1cc(N2CCOCC2)c(Cl)nn1	none
Cc1cc(C(F)(F)F)nn1CC(=O)Nc1cc(C(F)(F)F)ccc1Cl	none
CCN(C(=O)CCC1CCCC1)c1nnc(-c2cccnc2)s1	none
CC1CN(C(=O)c2cc(C(C)C)n(-c3nc4ccccc4s3)n2)CC(C)O1 (stereo not drawn)	GPR151 ag 5.7 | GPR151 confirm inactive | GPR119 ag inactive
O=C(CN1C(=O)C2C3CCC(C3)C2C1=O)Oc1ccccc1-c1ccccc1 (stereo not drawn)	none
CCOC(=O)c1ccc(NC(=O)CCC(=O)OCC(=O)c2ccc([N+](=O)[O-])cc2)cc1	GPR151 ag 7.4 | GPR151 confirm inactive | GPR119 ag inactive
Cc1ccc(CN2C(=O)CN(CC(=O)NCc3cccs3)C(=O)C2c2ccccc2F)cc1 (stereo not drawn)	none
CC1=C(C(=O)N2CCOCC2)C(c2ccc(O)cc2)NC(=S)N1 (stereo not drawn)	GPR151 ag 8.8 | GPR151 confirm inactive | GPR119 ag inactive
COc1ccc(CCNc2ncnc3nc(NCCN4CCOCC4)[nH]c23)cc1	GPR151 ag 5.6 | GPR151 confirm inactive | GPR119 ag inactive
COc1ccc(CCNC(=O)c2csc(Nc3ccc(C(F)(F)F)cc3)n2)cc1	GPR151 ag 6.2 | GPR151 confirm inactive | GPR119 ag inactive
O=S(=O)(c1ccc2c(c1)OCCO2)N1CCN(c2ncccn2)CC1	none
COc1cc2nc(N3CCOCC3)nc(Nc3ccc(N4CCOCC4)cc3)c2cc1OC	none
O=[N+]([O-])c1ccc(S(=O)(=O)Nc2ccc(-c3nc4ccccc4[nH]3)cc2)cc1	none
COc1ccccc1C(=O)Nc1ccnn1C1CCN(Cc2ccc3nsnc3c2)CC1	GPR151 ag 5.6 | GPR151 confirm inactive | GPR119 ag inactive
CN1CCN(c2ccc(-c3cncc(-c4ccc5c(ccn5C)c4)n3)cn2)CC1	none
CC(C)Sc1nnc(NC(=O)C23CC4CC(CC(C4)C2)C3)s1	none
O=C(NCCC1=CCCCC1)c1cc(S(=O)(=O)NCCc2ccccc2)ccc1F	GPR151 ag 9.7 | GPR151 confirm inactive | GPR119 ag inactive
COc1ccc(C(=O)COC(=O)c2ccccc2[N+](=O)[O-])cc1	none
O=C(CSc1nnc(-c2cccnc2)o1)c1ccc2ccccc2c1	none
CCOC(=O)c1cc(C)sc1NC(=O)c1cc(-c2ccc(CC(C)C)cc2)nc2ccccc12	none
Cn1c(=O)c2cc(N3CCCCC3)nnc2n(C)c1=O	none
Cc1ccc(N2CCN(C(=O)Nc3ccccc3)CC2)nn1	none
CC1CCN(C(=O)Cn2nc(SCc3ccccn3)nc2N)CC1	GPR151 ag 17 | GPR151 confirm inactive | GPR119 ag inactive
CC1CCN(C(=O)Nc2ccc(Cl)cc2)CC1	none
COc1ccc(CCN(C)C2CCCN(Cc3c(C)nn(C)c3Cl)C2)cc1OC (stereo not drawn)	GPR151 ag 5.9 | GPR151 confirm inactive | GPR119 ag inactive
N#CC1=C(N)Oc2cc(N)ccc2C1c1cccc(Cl)c1 (stereo not drawn)	none
CC(C)=CCN1CCN(Cc2ccc3nonc3c2)CC1CCO (stereo not drawn)	GPR151 ag 5.4 | GPR151 confirm inactive | GPR119 ag inactive
Cc1ccc(N2CC(C(=O)N3CCCCCC3)CC2=O)cc1 (stereo not drawn)	GPR151 ag 4.9 | GPR151 confirm inactive | GPR119 ag inactive
